For one compound, % of control activity results are on record in PubChem BioAssay AID753 (Emory University Molecular Libraries Screening Center, 2007).

For the assay, the target named is Ubiquitin carboxyl-terminal hydrolase BAP1 (Homo sapiens) (UniProt Q92560). The experiment in a line: BAP1 deubiquitinase inhibitors, hit retest, confirmation, orthogonal assay, biochemical, Ub-ethyl ester substrate, HPLC readout (AID 753). The conditions noted are these: purified BAP1, Ub-ethyl ester hydrolysis, at 20 µM, active compounds read low.

Some of the results follow. Results filed as inconclusive are left out. Activity calls are given as the source filed them.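 Rule for the calls: active = percent of control activity at or below 60%; inconclusive = HPLC trace unusable from injection failure or solvent front hiding peaks; inactive = the rest, plus ubiquitin peak ratio over a set limit.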

Chain of Ubiquitin carboxyl-terminal hydrolase BAP1 (Homo sapiens) (Q92560 whole entry, looked up): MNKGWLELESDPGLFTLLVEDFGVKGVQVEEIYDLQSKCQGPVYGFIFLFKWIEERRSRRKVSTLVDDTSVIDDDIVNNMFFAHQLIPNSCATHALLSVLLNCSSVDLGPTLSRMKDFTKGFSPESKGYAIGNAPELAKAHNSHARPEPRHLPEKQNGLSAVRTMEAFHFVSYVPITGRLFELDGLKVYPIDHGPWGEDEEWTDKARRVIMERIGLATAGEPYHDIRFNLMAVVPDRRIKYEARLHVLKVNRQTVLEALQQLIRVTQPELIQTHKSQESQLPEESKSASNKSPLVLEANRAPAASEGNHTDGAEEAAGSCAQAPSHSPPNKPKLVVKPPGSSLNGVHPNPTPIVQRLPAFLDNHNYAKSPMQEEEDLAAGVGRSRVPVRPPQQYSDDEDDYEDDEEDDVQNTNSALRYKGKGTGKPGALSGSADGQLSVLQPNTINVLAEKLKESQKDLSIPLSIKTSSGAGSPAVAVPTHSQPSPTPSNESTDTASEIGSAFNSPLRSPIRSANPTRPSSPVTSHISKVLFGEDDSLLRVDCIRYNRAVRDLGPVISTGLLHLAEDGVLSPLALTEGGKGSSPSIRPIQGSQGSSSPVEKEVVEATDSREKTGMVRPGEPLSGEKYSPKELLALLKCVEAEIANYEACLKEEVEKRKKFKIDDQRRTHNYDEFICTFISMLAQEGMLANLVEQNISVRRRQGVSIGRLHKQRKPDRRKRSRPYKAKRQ

As to `CCCCCn1c(=O)c(C(=O)NCc2ccccn2)c(O)c2ccccc21`, the % of control activity was 112% (inactive).
